Shiga inhibitor = A qHTS for Small Molecule Inhibitors of Shiga Toxin | 290,000 compounds, 9.2% hits | AID 2315, 2010 | Vero cells, Shiga toxin protein synthesis inhibition reporter | inhibition, % at 38.7 µM; in the data active = inhibition mostly above about 28%, no sharp cut-off; inactive = mostly below about 43%; also: 0% is about no effect
Pf growth 96h = Primary qHTS for delayed death inhibitors of the malarial parasite plastid, 96 hour incubation | 320,000 compounds, 6.9% hits | P. falciparum luciferase reporter growth, 96 h | Potency, µM (highest dose often 28.7 µM), inactives show top-dose activity change, negative = inhibition, most hits filed as inhibitors | AID 504834, 2011; also: potency is read from the fitted curve at half-maximal effect; % is scaled to controls: 0 for no effect and ±100 for the full control effect
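Delayed-death screen, second-generation endpoint: infected erythrocytes, 2% hematocrit, 0.05% parasitemia final; 96 hours at 37 C, 5% CO2; luciferase detection reagent; luminescence decrease equals reduced growth.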
SARS PLP yeast = qHTS of Yeast-based Assay for SARS-CoV PLP | S. cerevisiae expressing SARS-CoV PLpro, growth rescue | 330,000 compounds, 0.19% hits | AID 485353, 2010 | Potency, µM (top dose mostly 32.9 µM), for the others: at the top dose activity, positive = growth rescue, usual class: activators; calls by dose curve; also: potency is read from the fitted curve at half-maximal effect; 0% is about no effect; nearly all actives have a fitted effect of over 55% in size
Pf growth 48h = Primary qHTS for delayed death inhibitors of the malarial parasite plastid, 48 hour incubation; Potency, µM (titrated, usually from 28.7 µM), for inactives: top-dose activity change, negative = inhibition, usual class: inhibitors; AID 504832, 2011; 310,000 compounds, 5.9% hits; P. falciparum luciferase growth in erythrocytes, 48 h; also: potency is read from the fitted curve at half-maximal effect; % is scaled to controls: 0 for no effect and ±100 for the full control effect
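Cell-based growth assay: transgenic P. falciparum expressing firefly luciferase, cultured in red cells within RPMI 1640 containing 0.5% w/v Albumax, 24 mM bicarbonate and gentamycin. A drop in luciferase activity indicates inhibition.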
CHX counter = Cycloheximide Counterscreen for Small Molecule Inhibitors of Shiga Toxin; max response, %; 300,000 compounds, 12% hits; cell reporter, cycloheximide protein synthesis inhibition counterscreen; in the data active = max response mostly above about 13%, no sharp cut-off; inactive = mostly below about 14%; also: read at 38.3 µM for the half of the compounds with a filed dose; 0% is about no effect
AMA1 RON2 block = qHTS for Inhibitors of AMA1-RON; Towards Development of Antimalarial Drug Lead: Primary Screen; 360,000 compounds, 0.2% hits; AlphaScreen AMA1-biotinylated RON2 peptide binding; AID 720542, 2013; Potency, µM (series often up to 58.2 µM), for the others: top-dose activity change, negative = inhibition, actives largely listed as inhibitors;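 also: potency is read from the fitted curve at half-maximal effect; 0% = vehicle wells and -100% = peptide control; nearly all actives have a fitted effect of over 45% in size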
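AMA1 (3D7) with his tag at 25 nM final met compounds first, then biotinylated RON2 peptide at 25 nM; detection used donor plus acceptor beads, 10 µg/mL apiece, read by AlphaScreen after 30 min at room temperature.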
The depositor's hits bear a star; ? = inconclusive; / = no result shown; ! = a repeat was not active; [ ] = remark or other dose. This is a sample that favours compounds with a hit; in the whole collection about 19% have one here. Unless noted, calls follow the shape of the dose curve; as a rule, active = well fitted curve in the direction sought with a large enough effect; inconclusive = small, poorly fitted or top-dose-only effect, or another doubt; inactive = no such curve, though single readings can be large; an effect the other way counts as inactive or inconclusive.

SMILES	Shiga inhibitor	Pf growth 96h	SARS PLP yeast	Pf growth 48h	CHX counter	AMA1 RON2 block
O=C(Nc1ccc(NC(=S)NC(=O)c2cccs2)cc1)c1ccccc1	-1.9	33.0%	-0.2%	?	11.0	19.6%
CCC(C(=O)OC)n1cnc2scc(-c3ccc(C)c(C)c3)c2c1=O (stereo not drawn)	/	0.0%	-22.6%	13.1µM*	3.4	-24.4%
CCOc1ccc(NC(=O)Nc2cc(-c3ccccc3)sc2C(=O)OC)cc1	3.3	?	-14.2%	?	5.0	-6.0%[2.32 µM]
CCOC(=O)C(NC(=O)c1ccccc1)=C(C)C	16.0	-6.1%	2.1%	/	0.2	1.6%
CCN1CCC(C(=O)NC2CCCC2)(N(Cc2cccs2)C(=O)Cn2nnc3ccccc32)CC1	12.4	/	0.6%	30.4%	-0.8	/
CCOc1ccc(OCc2ccc(C(=O)N3CCOCC3)cc2)cc1	44.4*	69.0%	7.7%	75.2%	36.2*	9.7%
COc1cc(/C=C2/NC(=O)NC2=O)cc(Br)c1OCc1ccccc1	-2.3	5.1%	0.1%	?	0.5	-11.0%
COc1ccc(C)cc1S(=O)(=O)n1c([N+](=O)[O-])cnc1C	-3.4	?	8.0%	33.1%	-2.1	-2.5%
Cc1ccc(NC(=O)CSc2nnc(-c3ccncc3)o2)cc1	17.0	52.4%	3.7%	41.7%	3.5	41.1%
COc1ccc(/C=N/NC(=O)c2nc(-c3ccccc3)cc(-c3ccccc3)n2)cc1OC	28.2	2.33µM*	-16.3%	?	-2.2	-6.2%
COC(=O)c1cc(Br)c(=O)n(Cc2ccc3c(c2)OCO3)c1	-13.6	9.28µM*	4.2%	?	12.0	3.7%
Clc1cccc(/C=N\Nc2nccs2)c1	65.0	109.2%	?	/	20.0*	60.3%
Cc1ccc(NC(=O)c2noc3c2CCCCC3)cc1C	107.2*	?	-5.4%	340.2%	42.7*	-3.5%
CCC(C(=O)Nc1ccc2c(c1)OCCO2)n1c(=O)[nH]c2ccccc2c1=O (stereo not drawn)	88.3*	114.3%	9.5%	57.0%	73.4*	0.0%
CCCCCCNC(=O)C(C(=O)OCC)C1CCCCC1 (stereo not drawn)	4.3	7.3%[5.75 µM]	0.9%	-7.9%	0.7	-3.4%
CC1CCCC/C1=N\NS(=O)(=O)c1ccc(Br)cc1 (stereo not drawn)	-1.2	?	0.9%	/	9.5	13.5%
Cc1ccc(-c2ccc(C(=O)NCc3ccc(Cl)cc3)o2)c2ccccc12	-9.7	?	-20.8%	?	-2.0	-11.0%
COCc1ccc2oc(C(=O)O)cc2c1	-6.6	/	4.6%	18.7%	0.8	4.3%
O=C1CCC(C(=O)N2CCC(CO)CC2)CN1Cc1ccc(Cl)cc1 (stereo not drawn)	16.1	70.1%	?	6.3%	5.1	3.9%
O=C(COC(=O)c1ccccn1)Nc1ccc2c(c1)OCO2	30.1	?	-0.5%	9.6%	16.8	0.0%
Cc1ccc(S(=O)(=O)N2CCC(C(=O)O)CC2)cc1	29.3	48.1%	0.7%	-1.4%	15.3	-15.1%
N#C/C(=C/c1ccncc1)c1nc2ccccc2s1	43.7*	31.2%	-0.7%	7.4%	29.9*	18.8%
COc1ccc(NC(=O)c2nc[nH]c2C(=O)N(C)Cc2ccccc2)cc1	-3.9	23.5%	1.8%	-4.7%	5.8	78.0%
N#Cc1cc2cc3c(cc2nc1Cl)OCCO3	/	/	/	/	/	15.4%
COCc1cc(=O)[nH]c(/N=C(\N)Nc2cccc(Cl)c2)n1	11.9	6.6%	0.3%	10.6%	9.6	42.5%
SMILES	Shiga inhibitor	Pf growth 96h	SARS PLP yeast	Pf growth 48h	CHX counter	AMA1 RON2 block
Cc1nc2ccc(NC(=O)c3ccco3)cc2nc1C	58.9*	2.1%	11.8%	18.0%	17.3*	7.2%
COCCn1nnnc1C(c1cccs1)N1CCN2CCCC2C1 (stereo not drawn)	54.5*	62.8%	0.1%	-1.2%	13.6*	2.9%
CC(=O)c1ccc(OCC(O)CN2CCN(Cc3ccc4c(c3)OCO4)CC2)cc1 (stereo not drawn)	-5.0	4.15µM*!	5.1%	-3.1%	-3.8	6.5%
CC[C@H](C)[C@H](NC(=O)[C@H](CCC(=O)O)NC(=O)CNC(=O)[C@H](CCCCN)NC(=O)[C@H](CCC(=O)O)NC(=O)[C@H](CCSC)NC(=O)[C@H](CCSC)NC(=O)[C@H](CCSC)NC(=O)[C@H](CCC(=O)O)NC(=O)CNC(=O)[C@H](CO)NC(=O)[C@H](CO)NC(=O)[C@H](CO)NC(=O)[C@@H](N)CC(N)=O)C(=O)N[C@@H](CCCCN)C(=O)O	-5.8	/	/	/	1.2	/
CCOC(=O)CSc1n[nH]c(NC(=O)NC(C)C)n1	-0.9	8.9%	0.2%	2.8%	-1.2	8.5%
CCOC(=O)C1CCN(C(=O)CN(c2ccc(OC)cc2)S(=O)(=O)c2c(C)nn(C)c2C)CC1	-14.8	7.38µM*	-0.5%	/	-3.9	10.3%
CSCCC(=O)N(C)CC1CCN(CCc2cccc(C(F)(F)F)c2)CC1	-4.6	4.15µM*	0.2%	8.2%	-1.6	-1.0%
COc1ccccc1C(=O)NNC(=O)c1ccc(Br)o1	82.1*	-1.8%	0.0%	109.2%	43.9*	33.4%
Cc1ccc(CNC(=O)c2nnn(-c3cccc(C)c3)c2N)cc1	-6.6	-21.4%	-3.9%	8.4%	10.0	-1.8%
CN1CCN(c2ccc(NC(=O)c3ccc(C(F)(F)F)cc3)cn2)CC1	-4.3	?	1.0%	?	13.1	-2.2%
O=C(Cc1ncc(C(F)(F)F)cc1Cl)NCc1ccco1	-7.5	38.4%	-0.8%	369.0%	1.6	12.4%
O=C(O)c1ccccc1C(=O)OCCCCOC(=O)c1ccccc1C(=O)O	-9.5	14.7µM*	-1.4%	-5.2%	1.6	-7.7%
Cc1cc(Br)cn2c(Cc3ccsc3)c(-c3cccc(Br)c3)nc12	/	/	/	/	/	-10.4%
Cc1ccc2sc(N(CCCN(C)C)C(=O)c3ccc(S(=O)(=O)N(C)C4CCCCC4)cc3)nc2c1C	/	11.7µM*	-3.5%	10.4µM*	/	?
Cc1cc(C)nc(SCC(=O)N/N=C/c2cc(C)n(-c3ccccc3C)c2C)n1	14.1	?	-26.4%	5.22µM*	-2.2	19.1%
O=C(Nc1cccc(O)c1)c1cc(-c2ccco2)on1	48.9*	132.6%	-14.9%	56.2%	22.2*	-1.5%
Cc1ccc(CNC(=O)CCS(=O)(=O)c2cc(Br)cc3c2N(C(=O)C2CC2)CC3)o1	-22.4	11.7µM*	1.7%	2.62µM*	5.9	-1.7%
Cc1ccccc1/C=N\NC(=O)c1ccc(Cn2cccn2)o1	31.8	41.0%	3.3%	28.5%	4.6	2.3%
CC(OC(=O)COc1ccccc1)C(=O)NC1CCCC1 (stereo not drawn)	/	18.5%	0.2%	0.5%	/	12.5%

Screening data deposited in PubChem by National Center for Advancing Translational Sciences (NCATS).
